The source of these data is the supplement of paper PMC10981050.

Common to all, as to assay: cell viability relative to vehicle control; higher = less cytotoxic
Details in all cases: 10 µM

Test [1] has as its system K562. The gist of the method: (§1)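 Screening covered the Selleck bioactive, kinase and epigenetic probe libraries, less identity-inconsistent compounds, on CRISPR-edited mutant clones and isogenic wild-type clones of four leukaemia lines. Cells, at 2000 per well in 50 µL medium, received a single 10 µM acoustically dispensed dose. After 48 h the supernatant was removed and CellTiter-Glo luminescence was read. Viability was analysed in Genedata Screener as percent of the on-plate vehicle control.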

In test [2] the test system is MARIMO. Summed up: as §1
The subject of test [3] is MOLM14. The gist of the method: as §1
In test [4] the test system is OCI-AML2. The gist of the method:
as §1

Where “and” joins values, the source holds several entries; their conditions need not be identical. Identical values can stand only once. Counter-ions that a name gives are not always drawn.

In general, cell viability refers to a read-out of living cells in per cent, often relative to untreated cells. As for `COc1ccc(-c2cc(=O)c3c(OC)c(OC)c(OC)c(OC)c3o2)cc1` [Tangeretin (Tangeritin)], the cell viability is 95.5% and 98.4% in test [1] (SRSF2 genotype: SRSF2 P95H/wt); 103% in test [1] (SRSF2 genotype: SRSF2 wt/wt); 91.7% in test [2] (SRSF2 genotype: SRSF2 P95H/wt); 90.8% in test [2] (SRSF2 genotype: SRSF2 wt/wt); 96% in test [3] (SRSF2 genotype: SRSF2 P95H/wt); 102% in test [3] (SRSF2 genotype: SRSF2 wt/wt). Besides, the cell viability was found to be 82.9% in test [4] (SRSF2 genotype: P95H/wt) and 88.1% in test [4] (SRSF2 genotype: wt/wt).
`CC(C(=O)Nc1cccc(/N=C/c2c(O)ccc3ccccc23)c1)c1ccccc1` (stereo not given) [Salermide]: the cell viability in test [1] (SRSF2 genotype: SRSF2 P95H/wt) was 82.7% and 84.2%; in test [1] (SRSF2 genotype: SRSF2 wt/wt), 83.2%; in test [2] (SRSF2 genotype: SRSF2 P95H/wt) it was 90.8%; in test [2] (SRSF2 genotype: SRSF2 wt/wt) it was 93.8%; in test [3] (SRSF2 genotype: SRSF2 P95H/wt), 104%; in test [3] (SRSF2 genotype: SRSF2 wt/wt), 101%. Besides, the cell viability was determined as 88.6% in test [4] (SRSF2 genotype: P95H/wt) and 90.3% in test [4] (SRSF2 genotype: wt/wt).
As to `CC(CCc1ccccc1)NCC(=O)c1ccc(O)c(C(N)=O)c1` (stereo not given) [Labetalone hydrochloride], the cell viability was 92.1% and 89.7% in test [1] (SRSF2 genotype: SRSF2 P95H/wt); 108% in test [1] (SRSF2 genotype: SRSF2 wt/wt); 96.7% in test [2] (SRSF2 genotype: SRSF2 P95H/wt); 102% in test [2] (SRSF2 genotype: SRSF2 wt/wt); 108% in test [3] (SRSF2 genotype: SRSF2 P95H/wt); 104% in test [3] (SRSF2 genotype: SRSF2 wt/wt). The cell viability in test [4] (SRSF2 genotype: P95H/wt) is 99.7%; in test [4] (SRSF2 genotype: wt/wt) it was 108%.
In the case of `O=C(O)c1ccc(NC(=O)[C@H](Cc2ccc(O)cc2)NC(=O)c2ccccc2)cc1` [bentiromide], the cell viability was 103% and 106% in test [1] (SRSF2 genotype: SRSF2 P95H/wt); 106% in test [1] (SRSF2 genotype: SRSF2 wt/wt); 112% in test [2] (SRSF2 genotype: SRSF2 P95H/wt); 111% in test [2] (SRSF2 genotype: SRSF2 wt/wt); 95.6% in test [3] (SRSF2 genotype: SRSF2 P95H/wt); 104% in test [3] (SRSF2 genotype: SRSF2 wt/wt). The cell viability in test [4] (SRSF2 genotype: P95H/wt) turned out to be 110%; in test [4] (SRSF2 genotype: wt/wt), 96.2%.
For the molecule `CC(O)COCC1OC2OC3C(COCC(C)O)OC(OC4C(COCC(C)O)OC(OC5C(COCC(C)O)OC(OC6C(COCC(C)O)OC(OC7C(COCC(C)O)OC(OC8C(COCC(C)O)OC(OC1C(O)C2O)C(O)C8O)C(O)C7O)C(O)C6O)C(O)C5O)C(O)C4O)C(O)C3O` (stereo not given), the cell viability in test [1] (SRSF2 genotype: SRSF2 P95H/wt) was 100% and 108%; in test [1] (SRSF2 genotype: SRSF2 wt/wt) it was 109%; in test [2] (SRSF2 genotype: SRSF2 P95H/wt) it was 105%; in test [2] (SRSF2 genotype: SRSF2 wt/wt), 112%; in test [3] (SRSF2 genotype: SRSF2 P95H/wt) it was 106%; in test [3] (SRSF2 genotype: SRSF2 wt/wt), 108%. For the same molecule, the figures for the cell viability in test [4] (SRSF2 genotype: P95H/wt) and in test [4] (SRSF2 genotype: wt/wt) were 108% and 95.8%, respectively.
Turning to `C[C@@H]1COCCN1c1cc(C2(S(C)(=O)=O)CC2)nc(-c2cccc3[nH]ccc23)n1`, the cell viability in test [1] (SRSF2 genotype: SRSF2 P95H/wt) is 8.63% and 11.6%; in test [1] (SRSF2 genotype: SRSF2 wt/wt), 8.6%; in test [2] (SRSF2 genotype: SRSF2 P95H/wt) it was 20.2%; in test [2] (SRSF2 genotype: SRSF2 wt/wt) it was 18%; in test [3] (SRSF2 genotype: SRSF2 P95H/wt) it was 22.2%; in test [3] (SRSF2 genotype: SRSF2 wt/wt), 7.72%. Besides, the results for the cell viability in test [4] (SRSF2 genotype: P95H/wt) and in test [4] (SRSF2 genotype: wt/wt) were 16.2% and 18.7%, respectively.
As to `Nc1ccn([C@H]2CC[C@@H](CO)O2)c(=O)n1` [Zalcitabine], the cell viability was 111% and 103% in test [1] (SRSF2 genotype: SRSF2 P95H/wt); 111% in test [1] (SRSF2 genotype: SRSF2 wt/wt); 107% in test [2] (SRSF2 genotype: SRSF2 P95H/wt); 112% in test [2] (SRSF2 genotype: SRSF2 wt/wt); 105% in test [3] (SRSF2 genotype: SRSF2 P95H/wt); 107% in test [3] (SRSF2 genotype: SRSF2 wt/wt). Besides, the cell viability in test [4] (SRSF2 genotype: P95H/wt) was found to be 58.7%; in test [4] (SRSF2 genotype: wt/wt) it was 83%.
Consider `CC12CCC(O)CC1=CCC1C2CCC2(C)C(C(O)CC(O)(C(F)(F)F)C(F)(F)F)CCC12` (stereo not given), for which the cell viability in test [1] (SRSF2 genotype: SRSF2 P95H/wt) was 86.1% and 93.4%; in test [1] (SRSF2 genotype: SRSF2 wt/wt) it was 98.3%; in test [2] (SRSF2 genotype: SRSF2 P95H/wt) it was 97%; in test [2] (SRSF2 genotype: SRSF2 wt/wt), 90.3%; in test [3] (SRSF2 genotype: SRSF2 P95H/wt), 76.7%; in test [3] (SRSF2 genotype: SRSF2 wt/wt) it was 91.8%. In addition, the cell viability was 71.3% in test [4] (SRSF2 genotype: P95H/wt) and 76.3% in test [4] (SRSF2 genotype: wt/wt).
With `Cc1ccc(-c2n[nH]c3c2C(c2cccc(O)c2)N(c2ccc(C(=O)O)cc2)C3=O)cc1` (stereo not given), the cell viability is 104% and 100% in test [1] (SRSF2 genotype: SRSF2 P95H/wt); 105% in test [1] (SRSF2 genotype: SRSF2 wt/wt); 101% in test [2] (SRSF2 genotype: SRSF2 P95H/wt); 106% in test [2] (SRSF2 genotype: SRSF2 wt/wt); 100% in test [3] (SRSF2 genotype: SRSF2 P95H/wt); 107% in test [3] (SRSF2 genotype: SRSF2 wt/wt). The results for the cell viability in test [4] (SRSF2 genotype: P95H/wt) and in test [4] (SRSF2 genotype: wt/wt) were 104% and 106%, respectively.
As for `O=C(/C=C/c1ccc(O)c2c1[C@H](C(=O)O)[C@@H](c1ccc(O)c(O)c1)O2)O[C@H](Cc1ccc(O)c(O)c1)C(=O)O` [Lithospermic acid], the cell viability in test [1] (SRSF2 genotype: SRSF2 P95H/wt) is 96.8% and 101%; in test [1] (SRSF2 genotype: SRSF2 wt/wt), 96%; in test [2] (SRSF2 genotype: SRSF2 P95H/wt), 97.9%; in test [2] (SRSF2 genotype: SRSF2 wt/wt), 88.7%; in test [3] (SRSF2 genotype: SRSF2 P95H/wt), 104%; in test [3] (SRSF2 genotype: SRSF2 wt/wt) it was 99.9%. Further, the cell viability came out at 88.6% in test [4] (SRSF2 genotype: P95H/wt) and 97.6% in test [4] (SRSF2 genotype: wt/wt).
